The values that follow come from PubChem BioAssay (Tox21).

Records with an inconclusive call do not appear. Where a call stands in place of a potency, no number is given. Unmarked numbers belong to inactive results. Calls of active or inactive are those of the source. The call rests on the fitted dose curve.

D(2) dopamine receptor (Homo sapiens), sequence (P14416 whole entry, looked up): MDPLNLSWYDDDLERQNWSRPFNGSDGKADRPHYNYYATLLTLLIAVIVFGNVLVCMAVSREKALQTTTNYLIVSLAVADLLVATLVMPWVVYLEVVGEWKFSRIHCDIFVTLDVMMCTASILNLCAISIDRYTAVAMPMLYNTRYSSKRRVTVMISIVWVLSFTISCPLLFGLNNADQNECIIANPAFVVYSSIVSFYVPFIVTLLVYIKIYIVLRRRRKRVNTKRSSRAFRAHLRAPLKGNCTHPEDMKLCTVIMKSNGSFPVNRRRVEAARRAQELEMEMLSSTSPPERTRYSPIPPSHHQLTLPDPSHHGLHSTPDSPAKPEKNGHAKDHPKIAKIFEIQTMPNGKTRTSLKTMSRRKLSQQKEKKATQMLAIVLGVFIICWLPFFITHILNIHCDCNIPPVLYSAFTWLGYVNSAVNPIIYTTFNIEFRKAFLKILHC

The test has as its target D(2) dopamine receptor (Homo sapiens) (UniProt P14416). Description: Dopamine D2 receptor (DRD2) small molecule agonists, cell-based qHTS assay (AID 1963594). Further: nearly all actives have a fitted effect of over 35% in size. As to conditions: HEK293-DRD2 cAMP HTRF, agonist mode, 30 min; series mostly up to 92.4 µM. The gist of the method:
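HEK293 cells stably expressing DRD2 were cultured 24 h at 37 C, then given Ro20-1724 (0.1 mM final) and compounds for 10 min at room temperature. NKH477 (200nM) was then added for 30 min. cAMP was read by HTRF.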
A general note: qHTS replaces the single test concentration by a dilution series.
`Cc1cc(C)cc(O)c1`: the Potency entry is “inactive”.

As to `C=C(C)[C@@H]1CCC2=CC(=O)C[C@@H](C)[C@]2(C)C1`, the Potency entry is “inactive”.

For the compound `O=c1[nH]c(=O)c2ccccc2o1`, the Potency result is “inactive”.

`COCCOCCOCCOCCO`: the Potency result is “inactive”.

On to `CCCCCCCCCCCCCCC(=O)NC(CO)CCCCCCCCCCCCCC` (stereo unspecified), for which the Potency result was “inactive”.

For `C[C@@H]1CCC[C@H](C)N1CCCC(O)(c1ccccc1)c1ccccn1` (stereo partly specified), the Potency entry was “inactive”.

Take `CCCCCCCCCC(C)=O`: the Potency result is “inactive”.

In the case of `CN(C)c1ccc(C(=N)c2ccc(N(C)C)cc2)cc1`, the Potency entry was “inactive”.

As to `CCCCCCCCCC/C=C/C#N`, the Potency entry is “inactive”.

Consider `CNC(=O)Nc1ccc(Cl)c(Cl)c1`, for which the Potency entry is “inactive”.

`c1cnc2cc3c(cc2n1)C1CNCC3C1`: the Potency entry is “inactive”.

For `Nc1c(NC/C=C\COc2cc(CN3CCCCC3)ccn2)c(=O)c1=O`, the activation was -7.29% [at 19 µM].

`CCc1ccc(C=O)cc1`: the Potency result was “inactive”.

`COC(=O)Cc1cccc2ccccc12`: the Potency result was “inactive”.

For the compound `CCCc1c2oc(C(=O)O)cc(=O)c2cc2c(=O)cc(C(=O)O)n(CC)c12`, the Potency result is “inactive”.

On to `O=C(O)Cc1ccc(CCNS(=O)(=O)c2ccc(Cl)cc2)cc1`, for which the Potency entry was “inactive”.
